# Source: PubChem
# An excerpt weighted towards active compounds, which were near 10% of everything screened.
# ALOX12 inhib: inhibitors of human 12-lipoxygenase (ALOX12). purified 12-hLO, xylenol orange hydroperoxide absorbance. hit rate 0.12% among 150,000. Potency, µM (highest dose often 57.1 µM), for inactives: at the top dose activity change, negative = inhibition, most hits filed as inhibitors. P18054; active = well fitted inhibition curve with a large enough effect; inconclusive = small, poorly fitted or top-dose-only effect; also: potency is read from the fitted curve at half-maximal effect; nearly all actives have a fitted effect of over 55% in size
#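 Hydroperoxide output read as Fe(III)-xylenol orange absorbance, 573-to-405 nm ratio, after 30 min reaction with 40 uM arachidonic acid. Enzyme: 150 nM purified human 12hLO, 15 min compound preincubation; 25 mM Hepes pH 7.0, room temperature.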
# ALDH1A1 block: blocks purified human ALDH1A1 activity; P00352; Purified ALDH1A1, NADH fluorescence, propionaldehyde substrate; Potency, µM (highest dose often 75.3 µM), inactives show at the top dose activity, negative = inhibition, hits mostly inhibitors; hit rate 7.3% among 220,000;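 also: potency is read from the fitted curve at half-maximal effect; plate controls were no enzyme wells and a reference inhibitor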
# PNC assembly inh: inhibitors of perinucleolar compartment assembly. PC3M PTB-GFP, PNC prevalence imaging, 16 h; active compounds read low. activity change (PNC), negative = inhibition, % at 10 µM. hit rate 3.1% among 140,000;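 active = readout at or below -70, meaning at least 70% loss of cells showing the perinucleolar compartment, a nuclear body marking cancer cells; inconclusive = readout between -30 and a set limit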;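 also: plate controls were DMSO wells for no effect and camptothecin positive control wells for full effect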
#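 Read-out is percentage of cells bearing a perinucleolar compartment, from automated 20x imaging of fixed, Hoechst-stained PC3M PTB-GFP cells. Cells were seeded 4 h, then exposed 16 h to compound (23 nl of library stock) in duplicate plates.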
# Lamin A splicing: LMNA splicing modulation; hit rate 0.01% among 200,000; HeLa LMNA splicing GFP/RFP minigene ratio, 48 h; Potency, µM (series often up to 46.1 µM), for the others: at the top dose ratio change, negative = inhibition, usual class: inhibitors; active = well fitted inhibition curve with a large enough effect in the signal ratio, with a control signal flat, not every such curve was filed as active; inconclusive = small, poorly fitted or top-dose-only effect, or effect the other way, or a change in a side signal; the % refers to the signal ratio; also: potency is read from the fitted curve at half-maximal effect
#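 Read-out is the ratio of GFP to DsRed2 object intensity, acquired by 488 nm laser-scanning cytometry on HeLa lamin A-EGFP minigene reporter cells. Compound incubation 48 hrs at 37 °C in Opti-MEM with 2% FBS; DMSO 0.5% final.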
# HPGD block: inhibitors of human 15-hydroxyprostaglandin dehydrogenase (HPGD); AID 894; hit rate 4.3% among 150,000; Potency, µM, for the others: at the highest dose activity change, negative = inhibition, hits mostly inhibitors; P15428; purified HPGD, NADH fluorescence kinetic, PGE2 substrate; also: potency is read from the fitted curve at half-maximal effect
# Target sequence (P15428 whole entry, looked up): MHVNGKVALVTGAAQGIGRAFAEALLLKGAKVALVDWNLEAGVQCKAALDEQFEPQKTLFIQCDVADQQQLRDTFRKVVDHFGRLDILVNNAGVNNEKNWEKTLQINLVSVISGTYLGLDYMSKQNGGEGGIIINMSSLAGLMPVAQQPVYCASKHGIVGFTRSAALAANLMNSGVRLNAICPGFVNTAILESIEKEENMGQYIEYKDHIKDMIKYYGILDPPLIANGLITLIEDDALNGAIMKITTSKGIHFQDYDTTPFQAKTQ
#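 20 nM HPGD preincubated 15 min at room temperature with compound in 50 mM Tris-HCl pH 8, 0.01% Tween 20. Started with 1 mM NAD+ and 30 uM prostaglandin E2; NADH fluorescence (360/450 nm) read 5 times over 30-s intervals, last minus first.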
# An asterisk follows results filed as active; ? = inconclusive; . = no result shown; [ ] = another dose, or the depositor's remark. Unless noted, calls follow the shape of the dose curve; as a rule, active = well fitted inhibition curve with a large enough effect (not every such curve was filed as active); inconclusive = small, poorly fitted or top-dose-only effect, or another doubt; inactive = no such curve, though single readings can be large or run the other way. Unless noted, % is scaled to controls: 0 for no effect and ±100 for the full control effect.
SMILES,ALOX12 inhib,ALDH1A1 block,PNC assembly inh,Lamin A splicing,HPGD block
O=C(O)C(Cc1ccccc1)Cc1ccccc1,0%[11.4 µM],10%[13.5 µM],.,.,-9%
CCc1cc2c(NCC3CCCO3)ncnc2s1 (configuration not stated),1%,?,11,?,14µM*
Cc1ccc(N2CCN(C(=O)c3c(C)oc4nc(C)nc(N5CCCC5)c34)CC2)c(C)c1,.,.,.,-5%[46 µM],.
O=c1c2ccccc2nnn1CSc1ccccc1,-4%,-11%,?,-7%,-8%
O=C(COC(=O)c1ccc(O)cc1)Nc1ncc(Cl)cc1Cl,.,28µM*,.,?,.
COC(=O)/C=C/C(=O)Nc1cccnc1,-3%,-18%,12,?,.
Cc1cccc(NC(=O)c2cc3c(=O)n(Cc4cccnc4)ccc3nc2C)c1,.,.,.,-1%[46 µM],.
Cc1ccc(S(=O)(=O)N2CCCC2C(=O)OCc2ccccc2)cc1 (configuration not stated),1%,9%,-24,-5%,-11%
CN(C)c1ccc(C(CNS(=O)(=O)c2ccc(Br)cc2)N2CCCC2)cc1 (configuration not stated),.,.,.,-16%[46 µM],.
O=C1Nc2ccccc2/C1=N\c1sc2c(c1C(=O)Nc1ccccc1)CCCC2,-1%,25µM*,55,-7%,-9%
CCc1ccc2c(c1)c1nc(C)sc1n2CC,?,32µM*,56,?,28µM*
Cc1ccc(N2C(=O)/C(=C/c3cccnc3)SC2=S)cc1,-1%,?,?,?,-13%
O[C@H](C[C@@H]1CCCCN1)c1ccc2c(c1)oc1ccccc12,-2%[11.4 µM],8%[13.5 µM],.,.,-1%
COc1cc(-c2ccno2)ccc1S(=O)(=O)N1CCN(c2ccc(F)cc2)CC1,.,.,.,23%[46 µM],.
Cc1[nH]c2ccccc2c1C(=O)CN1C(=O)C(=O)N(C2CCCC2)C1=O,.,2%,.,.,.
Cc1onc(-c2c(Cl)cccc2Cl)c1C(=O)NNc1ccccc1,.,22µM*,.,.,.
COc1ccc(C2=NOC(C(=O)Nc3cccnc3)C2)cc1 (configuration not stated),1%,-7%,-102*,?,-12%
Cc1ccc(NC(=O)COC(=O)C(NS(=O)(=O)c2ccc(Cl)cc2)C(C)O)cc1C (configuration not stated),-1%,1.3µM*,?,?,-7%
CCOC(=O)C1C(C(=O)OC)=C(CC(C)C)c2ccccc2N1S(=O)(=O)C(F)(F)F (configuration not stated),0%[0.00818 µM],2%,.,.,-8%
O=C(CSc1nnc(-c2ccccc2Cl)o1)Nc1ccc2c(c1)OCCO2,-1%,20µM*,-13,-12%,-10%
O=C(CCCCCNC(=S)Nc1ccc(Cl)cc1)C[N+](=O)[O-],.,10µM*,.,6%[46 µM],.
O=C(Nc1cccc(C(=O)N2CCN(c3ccc(Cl)cc3)CC2)c1)c1nsc2ccccc12,.,.,.,-9%[46 µM],.
O=C(NNC(=O)c1ccc(Cl)cc1Cl)c1ccncc1,-1%,5%,?,-12%,0%
CN(C)C(=O)c1ccc(Oc2ccc(C(=O)N(C)C)cc2)cc1,0%,?,27,10%,16µM*
O=[N+]([O-])c1ccccc1S(=O)(=O)N1CCN(CC2CC3C=CC2C3)CC1 (configuration not stated),.,14µM*,.,?,.
SMILES,ALOX12 inhib,ALDH1A1 block,PNC assembly inh,Lamin A splicing,HPGD block
O=c1cc(N2CCOCC2)oc2c(-c3ccccc3)cccc12,1%,-6%,.,16µM*,-21%
O=C(O)CCC(=O)N1CCc2cc(S(=O)(=O)Nc3ccc4c(c3)OCCO4)ccc21,1%,7%,19,-5%,25µM*
CCc1cccc(C)c1NC(=O)c1cc(S(=O)(=O)N2CCN(c3ccccc3)CC2)ccc1F,.,.,.,16%[46 µM],.
CCCN(C(=O)c1cn(C)c(=O)c2cc(OC)c(OC)cc12)c1ccc(CC)cc1,.,.,.,20%[46 µM],.
NC(=S)NNc1ccnc2cc(Cl)ccc12,.,1.4µM*,.,?,.
COc1ccccc1NC(=O)CSc1nc2ccccc2n1C(C)=O,0%,-10%,7,?,16µM*
Cc1ccc(NC(=O)c2oc3ccc(S(=O)(=O)N4CCCCCC4)cc3c2C)c(C)c1,.,.,.,9%[46 µM],.
c1csc(-c2noc(CN3CCc4sccc4C3)n2)c1,.,20µM*,.,.,.
CCOC(=O)c1c(N2C(=O)CC(Sc3ccccc3C(=O)O)C2=O)sc2c1CCCC2 (configuration not stated),.,4.5µM*,.,?,.
Cc1cccc(NC(=O)c2sc3nc(-c4cc5ccc(O)cc5oc4=O)[nH]c(=O)c3c2C)c1,.,.,.,15%[46 µM],.
Clc1cccc(-c2ccc(C=Nc3ccc(N4CCOCC4)cc3)o2)c1Cl,.,10µM*,.,-11%[46 µM],.
O=C(CN1CCOCC1)N1CCN(c2nnc(-c3ccccc3)c3ccccc23)CC1,1%,13µM*,-12,-2%,2%
O=C(COC(=O)CCC(=O)c1cccs1)Nc1cc(S(=O)(=O)N2CCOCC2)ccc1Cl,-4%,22µM*,-21,-3%,-7%
COC(=O)c1ccc(-c2n[nH]c(=O)c3ccccc23)cc1,-3%,3%,?,-11%,-15%
N=c1ccn(CC(=O)c2ccc(-c3ccccc3)cc2)cc1,.,-13%,.,.,.
Oc1c(C(c2ccccc2F)N2CCC3(CC2)OCCO3)sc2nc(-c3ccco3)nn12 (configuration not stated),.,.,.,34%[46 µM],.
O=C(O)CSCc1cccc2ccccc12,3%[11.4 µM],11%[13.5 µM],.,.,-9%
CC(CCc1ccco1)NC(=O)Cn1ncc2c1-c1ccccc1OC2 (configuration not stated),-11%,18µM*,-11,0%,-17%
COc1ccc(/C=N/NC(=O)COc2ccccc2-c2ccccc2)cc1,1%,-7%,-115*,?,-23%
C=CCN1C(=O)[C@]2(c3ccccc31)C1CCCC=C1C(C#N)=C(N)C2(C#N)C#N (some centres not stated),?,4µM*,-11,14%,-10%
O=C(C1CCCN(S(=O)(=O)c2ccc(Br)s2)C1)N1CCCCCC1 (configuration not stated),-17%,5.6µM*,-3,?,-11%
O=C(c1cc(-c2ccc(Cl)c(Cl)c2)on1)N1CCCC1,-6%,13%,10,-12%,-10%
CCOC(=O)Cc1csc(NC(=O)CCS(=O)(=O)Cc2ccccc2)n1,-3%,20µM*,29,-27%,-4%
Cc1ccc(/C=N/NC(=S)NC2CCS(=O)(=O)C2)cc1 (configuration not stated),-4%,-1%,-20,-9%,-18%
Cc1ccc(NC(=O)Cn2nnc(-c3ccccc3NC(=O)c3cccs3)n2)cc1,4%,-9%,-88*,?,?
CN1C(=O)N(C)C2(c3ccccc3)Nn3c(s/c(=C/c4ccccc4F)c3=O)=NC12c1ccccc1 (configuration not stated),7%,13%,-15,-2%,-12%
O=S(=O)(c1ccc(-c2csc(-c3cccnc3)n2)cc1)N1CCCC1,-4%,?,17,?,?
